{"source": "PubChem BioAssay AID463212", "about": "(Sanford-Burnham Center for Chemical Genomics, 2010)", "note": "About 4,400 (1.3%) of roughly 330,000 compounds were called active. This is one part of a sample in which actives are shown more often than they occur. Values without a mark were called inactive.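 The calls were made as follows: active = growth inhibition of the mutant yeast at or above 50%; inactive = the rest.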", "data": [{"assay": "growth inhibitors of tim23-1 mutant yeast, primary screen, luminescence, uHTS (AID 463212);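 also: temperature-sensitive mutant grown at 25 °C; plate controls were DMSO-treated mutant yeast for no effect and medium wells lacking yeast for full effect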", "settings": "S. cerevisiae tim23-1 growth, BacTiter-Glo luminescence, 24 h; at 20 µM; hits give high values", "values": [{"molecule": "O=C(C[C@H]1C(=O)N(c2ccc(F)c(F)c2)C[C@@H]1Cc1ccccc1)Nc1ccccc1", "inhibition": "13.5%"}, {"molecule": "Cc1ccc(NS(=O)(=O)c2ccc3c(c2)oc(=O)n3C)c(C)c1", "inhibition": "21.8%"}, {"molecule": "CN(C)S(=O)(=O)N1CCN(c2ccc([N+](=O)[O-])cc2)CC1", "inhibition": "9.07%"}, {"molecule": "Cc1cccc(CC(=O)N2CCN=C2SCc2ccc([N+](=O)[O-])cc2)c1", "inhibition": "-3.28%"}, {"molecule": "O=C(c1cc(-c2cccc(O)c2)on1)N1CCc2ccccc2C1", "inhibition": "50.3% (active)"}, {"molecule": "Cc1ccc(S(=O)(=O)N[C@@H](Cc2ccccc2)C(=O)N2CCC(C(=O)N[C@H](C(=O)O)C(C)O)CC2)cc1", "note": "(some centres undefined)", "inhibition": "0.987%"}, {"molecule": "Cc1nn(Cc2ccc(Cl)c(Cl)c2)c(C)c1NC(=O)c1cc(C2CC2)on1", "inhibition": "56.6% (active)"}, {"molecule": "Clc1ccc(Nc2nc(-c3cccs3)cs2)nc1", "inhibition": "70.7% (active)"}, {"molecule": "CCCCN1C(=O)/C(=C(/C#N)C(N)=O)c2ccccc21", "inhibition": "21.8%"}, {"molecule": "CCSc1sc(CC)cc1C=O", "inhibition": "-3.29%"}, {"molecule": "CC(C)C[C@H](NC(=O)NCCc1ccc(Cl)cc1)C(=O)O", "inhibition": "9.43%"}, {"molecule": "CC(=O)Nc1ccc(S(=O)(=O)NC2(C(F)(F)F)C(=O)Nc3c2c(=O)[nH]c(=O)n3Cc2ccccc2)cc1", "note": "(centres undefined)", "inhibition": "3.06%"}, {"molecule": "O=C(Nc1ccccc1)/C(=C\\c1ccco1)NC(=O)c1ccco1", "inhibition": "17%"}, {"molecule": "CCCCCCc1ccc(O)cc1O", "inhibition": "62.8% (active)"}, {"molecule": "COc1ccc(CNc2ncnc3ccccc23)cc1", "inhibition": "-0.028%"}, {"molecule": "CCN1C(=O)/C(=C2\\SC(N3CCCCC3)=NC2=O)c2ccccc21", "inhibition": "54.8% (active)"}, {"molecule": "O=C(Nc1nonc1-c1ccc(Cl)cc1)c1ccco1", "inhibition": "29.1%"}, {"molecule": "CC1=NN(C(=O)Cc2ccc(C)cc2)C(O)(c2cccnc2)C1", "note": "(centres undefined)", "inhibition": "-31.5%"}, {"molecule": "CCCSC(=S)NC1CCS(=O)(=O)C1", "note": "(centres undefined)", "inhibition": "8.59%"}, {"molecule": "O=C(N/N=C/c1cccc(Br)c1)c1ccc(N2CCCC2=O)cc1", "inhibition": "12.3%"}, {"molecule": "O=C(O)CN(Cc1ccco1)S(=O)(=O)c1ccc(F)cc1", "inhibition": "-1.65%"}, {"molecule": "COc1ccc(N(Cc2cc3ccc(C)cc3[nH]c2=O)S(=O)(=O)c2ccccc2)cc1", "inhibition": "48.9%"}, {"molecule": "O=C(COC(=O)Cc1ccc(Br)cc1)Nc1c(F)c(F)c(F)c(F)c1F", "inhibition": "5.57%"}, {"molecule": "CCCOc1ccc(/C(O)=C2/C(=O)C(=O)N(CCN(C)C)C2c2ccc(OC)c(OC)c2)cc1", "note": "(centres undefined)", "inhibition": "3.19%"}, {"molecule": "Cc1cc(C)c(S(=O)(=O)c2ccccc2)c(OC(=O)c2c(F)cccc2Cl)n1", "inhibition": "64.7% (active)"}, {"molecule": "CCc1ccc(NC(=O)CS(=O)CC(=O)N2CCN(c3ccccc3F)CC2)cc1", "note": "(centres undefined)", "inhibition": "-23.1%"}, {"molecule": "Cc1ccc(NC(=O)C(=O)NCc2ccc(/C=N/NC(=O)c3c(C)nc4cc(C)ccn34)o2)cc1", "inhibition": "13.6%"}, {"molecule": "O=C(CNC(=O)c1ccc(Cl)cc1Cl)NCC(=O)Nc1ccccc1N1CCOCC1", "inhibition": "3.5%"}, {"molecule": "O=C(NCc1nnc(SCC(=O)N2CCCc3ccccc32)o1)c1ccccc1F", "inhibition": "19.1%"}]}]}
